# Bioassay records as filed in PubChem.
# AmpC inh no detg = blocks E. coli AmpC beta-lactamase in detergent-free assay. P00811. AmpC nitrocefin hydrolysis, absorbance 480 nm, 0.0001% Triton. Potency, µM (top dose mostly 57.1 µM), for inactives: at the top dose activity change, negative = inhibition, usual class: inhibitors. 330,000 compounds, 0.52% hits. AID 485341;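 further: plate controls were no compound for no effect and no enzyme for full effect; nearly all actives have a fitted effect of over 20% in size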
# Target sequence (P00811 whole entry, looked up): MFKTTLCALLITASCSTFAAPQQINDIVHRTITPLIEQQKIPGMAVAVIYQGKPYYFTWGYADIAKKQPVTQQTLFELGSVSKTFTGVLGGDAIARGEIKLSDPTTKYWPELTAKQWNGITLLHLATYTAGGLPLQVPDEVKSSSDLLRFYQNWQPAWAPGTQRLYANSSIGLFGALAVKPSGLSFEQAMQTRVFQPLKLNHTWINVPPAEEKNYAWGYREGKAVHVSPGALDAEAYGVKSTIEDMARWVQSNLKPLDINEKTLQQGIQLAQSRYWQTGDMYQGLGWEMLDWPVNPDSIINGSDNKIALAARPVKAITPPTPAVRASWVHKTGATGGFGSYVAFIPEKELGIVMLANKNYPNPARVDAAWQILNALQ
#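 AmpC (5.3 nM in the dispensed reagent) in 20 mM phosphate pH 7.0 with 0.01% (detergent screen) or 0.0001% Triton X-100 was preincubated with compounds for 15 min at room temperature. Nitrocefin was then added from an 800 uM solution, and hydrolysis was followed at 480 nm.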
# AmpC detergent = AmpC beta-lactamase inhibition with detergent present | 370,000 compounds, 0.041% hits | AmpC hydrolysis of nitrocefin, absorbance 480 nm, 0.01% Triton | Potency, µM (doses to about 114 µM), for the others: at the top dose activity change, negative = inhibition, hits mostly inhibitors | AID 485294 | P00811;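 further: 0% = no-compound wells and -100% = no-enzyme wells; nearly all actives have a fitted effect of over 25% in size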
#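 20 mM phosphate pH 7.0 + 0.01% (detergent screen) or 0.0001% Triton X-100; 5.3 nM AmpC reagent; cpd preinc 15 min RT; nitrocefin (800 uM stock) to start; A480 q20 s × 4 min; Activity was normalised to no-enzyme and no-compound control wells.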
# Pf growth 48h = inhibits P. falciparum growth in the first generation, 48 h. P. falciparum luciferase growth in erythrocytes, 48 h. 310,000 compounds, 5.9% hits. Potency, µM (doses to about 28.7 µM), for the others: top-dose activity change, negative = inhibition, most hits filed as inhibitors
#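 Luciferase-expressing P. falciparum in infected erythrocytes (2% hematocrit, 0.1% parasitemia final) in RPMI 1640/0.5% Albumax were exposed to compound for 48 hours at 37 C, 5% CO2; growth read as luminescence.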
# AMA1 RON2 block = AMA1-RON2 (P. falciparum) interaction inhibition; AlphaScreen AMA1-biotinylated RON2 peptide binding; Potency, µM (doses to about 58.2 µM), without a hit: at the highest dose activity change, negative = inhibition, actives largely listed as inhibitors; 360,000 compounds, 0.2% hits;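 further: 0% = vehicle wells and -100% = peptide control; nearly all actives have a fitted effect of over 45% in size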
#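 AMA1 (3D7) with his tag at 25 nM final met compounds first, then biotinylated RON2 peptide at 25 nM; detection used donor plus acceptor beads, 10 µg/mL apiece, read by AlphaScreen after 30 min at room temperature.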
# HCV inhibitor = blocks hepatitis C virus | Huh7.5.1 HCVcc-Cre infection, luciferase reporter, 44 h | Potency, µM (top dose mostly 41.8 µM), without a hit: at the top dose activity change, negative = inhibition, usual class: inhibitors | 340,000 compounds, 3.4% hits | AID 651820
#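 Luciferase read-out (15 sec integration) after a 15 min room-temperature substrate step quantifies HCVcc-Cre infection. Cells, 1,000 per well, had compound added 4 h post-plating, then virus at ~0.5 moi, and were cultured 44 h.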
# Pf growth 96h = P. falciparum growth inhibition at 96 hour, primary screen for plastid delayed-death inhibitors; P. falciparum luciferase reporter growth, 96 h; Potency, µM (titrated, usually from 28.7 µM), without a hit: top-dose activity change, negative = inhibition, usual class: inhibitors; 320,000 compounds, 6.9% hits; AID 504834
#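 Delayed-death screen, second-generation endpoint: infected erythrocytes, 2% hematocrit, 0.05% parasitemia final; 96 hours at 37 C, 5% CO2; luciferase detection reagent; luminescence decrease equals reduced growth.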
# The depositor's hits bear a star; ? = inconclusive; . = not tested or not shown; [ ] = another dose, or the depositor's remark. Compounds with a hit are over-represented: about 11% of the library has one in this group of screens. The call rests on the fitted dose curve; in most records, active means well fitted curve in the direction sought with a large enough effect; inconclusive means small, poorly fitted or top-dose-only effect, or another doubt; inactive means no such curve, though single readings can be large; an effect the other way counts as inactive or inconclusive. Unless noted, on the % scale 0 is the no-effect control and ±100 the full control effect; potency means the concentration at half of the fitted maximal effect.
SMILES,AmpC inh no detg,AmpC detergent,Pf growth 48h,AMA1 RON2 block,HCV inhibitor,Pf growth 96h
Cc1nn2c(COc3ccc(NC(=O)c4ccccc4)cc3)nnc2c2ccccc12,-11.8%,-9.9%,?,2.4%,?,6.57µM*
Cn1c(=O)c2c(nc(SCC(=O)Nc3ccc(OC(F)(F)F)cc3)n2Cc2cccc(C(F)(F)F)c2)n(C)c1=O,.,1.4%,.,.,.,.
Cc1ccc(-c2c[n+](Cc3ccc(Cl)cc3)c3n2CCC3)cc1,17.8%,-4.7%,0.928µM*,3.9%,-12.5%,0.294µM*
Cn1c(SCc2ccccc2Cl)nc2c([nH]c3ccccc32)c1=O,.,-3.0%,.,.,.,.
CCOc1cccc(/C=N/NC(=S)Nc2ccccc2[N+](=O)[O-])c1O,-25.4%,0.5%,-49.8%,27.3%,-11.7%,?
O=C1NC(=S)NC(=O)C1=Cc1cccc2cc3ccccc3cc12,-42.8%,2.5%,?,43.4%,10µM*,?
Cc1ccc2nc(Nc3nc(C)cc(-c4ccccc4)n3)[nH]c(=O)c2c1,1.1%,-2.4%,3.29µM*,12.2%,?,6.57µM*
CCN(c1ccccc1)S(=O)(=O)c1cccc(C(=O)NCC(c2ccco2)N2CCCCC2)c1 (stereo unspecified),.,.,.,5.6%,10µM*,.
O=C1NC(=S)N/C1=C/c1cccc2ccccc12,-32.2%,0.0%,30.5%,-1.7%,-8.6%,0.0%
COc1ccccc1N1CCN(C2CCCN(Cc3cc(F)cc(F)c3)C2)CC1 (stereo unspecified),56.9%,-3.0%,?,-1.1%,-12.1%,?
COc1ccc(C2C(C#N)=C(SC)NC3=C2C(=O)CC(C)(C)C3)cc1 (stereo unspecified),-32.8%,?,?,5.9%,6.4%,21.5%
CCc1ccc(-c2nc(CN3CCC(C(=O)N4CCN(c5ccccn5)CC4)CC3)c(C)o2)cc1,60.2%,3.8%,-43.0%,-22.0%,11.2µM*,38.5%
CSc1ccc(CNC(=O)c2ccc3c(c2)N(C)C(=O)C2CCCCN32)cc1 (stereo unspecified),.,19.2%,.,.,.,.
CCN1C(=O)/C(=C2/C=Cc3cc(C)ccc3N2CC)N(C)C1=S,-6.8%,1.0%,?,-22.7%,14.8%,8.28µM*
CCOc1ccccc1OCCCC(=O)N1CCN(S(=O)(=O)c2ccc(C)cc2C)CC1,207.7%,3.4%,?,-4.8%,-17.5%,10.4µM*
O=C(Nc1ccc(C(F)(F)F)cc1)c1cc(-c2cccnc2)nc2ccc(Br)cc12,-24.2%,-0.4%,0.37µM*,-0.6%,-1.5%,?
COc1ccc(-n2c3c(cc(C(=O)N4CCN(CCO)CC4)c2=O)C(=O)CC(C)(C)C3)cc1,-11.8%,-9.8%,-2.7%,1.4%,4.7%,10.4µM*
CC(=O)c1cc(C)ccc1OC(=O)c1cccnc1,-9.1%,-11.3%,-23.4%,1.7%,9.6%,9.28µM*
CCc1ccc(-c2csc(NC(=O)Oc3ccccc3)n2)cc1,-37.1%,-14.4%,196.3%,-4.5%,-26.1%,11.7µM*
Cc1ccc(Cn2nnc3c(=O)[nH]c(C4CCN(S(=O)(=O)c5ccccc5)CC4)nc32)cc1,38.9%,-2.0%,13.5%,-1.1%,15.9%,29.6%
CC(=O)Nc1ccc(OCC(=O)NCCc2ccc(Cl)cc2)cc1,-24.9%,-2.0%,23.7%,3.6%,4.3%,13.1µM*
COc1ccc(C2SCCN2C(=S)Nc2cccc(Cl)c2)cc1 (stereo unspecified),-22.9%,-7.4%,2.33µM*,4.5%,?,2.08µM*
CCOc1ccc(-c2ncncc2-c2ccc(OC)cc2)c(O)c1,-5.5%,?,7.38µM*,-2.0%,4.6%,?
O=[N+]([O-])c1ccc(N/N=C/c2cccnc2)cc1,-15.3%,-9.5%,-21.3%,-3.7%,11.2µM*,?
COC(=O)[C@@]12CCCN1[C@H](c1ccc(-c3ccccc3)c(OC)c1)[C@H]1C(=O)N(C)C(=O)[C@H]12,179.6%,.,.,-4.1%,0.7%,.
SMILES,AmpC inh no detg,AmpC detergent,Pf growth 48h,AMA1 RON2 block,HCV inhibitor,Pf growth 96h
NNc1nnc2c3cc(F)ccc3n(Cc3ccccc3)c2n1,-38.3%,-7.9%,1.47µM*,56.2%,?,3.29µM*
COC(=O)c1ccccc1NC(=O)CSc1nc2sc3c(c2c(=O)[nH]1)CCCC3,.,-0.1%,.,.,.,.
CC(C)Nc1nc(NC(C)C)nc(N(C#N)C(C)C(=O)N(C)C)n1 (stereo unspecified),17.7%,-0.5%,-8.2%,.,.,5.22µM*
CCOC(=O)c1nnn(-c2nonc2N)c1-c1ccc(OC)cc1,-3.7%,?,2.08µM*,-1.8%,12.2%,?
COc1ccc(-c2coc3c(C)c4oc(=O)c(CCC(=O)O)c(C)c4cc23)cc1,142.2%,-0.7%,-1.3%[0.00184 µM],-2.6%,2.51µM*,?
Cc1ccc(COC(=O)c2[nH]c3c(c2C)C(=O)CC(c2ccc(Cl)cc2)C3)cc1 (stereo unspecified),.,7.5%,.,.,.,.
Cn1nnc(-c2ccc(OCc3ccccc3F)cc2)n1,2.2%,-3.4%,130.8%,-0.3%,20.9%,7.2%
COc1cc(OC)c(N(C)S(=O)(=O)c2cccc(C(=O)OCC(=O)c3c[nH]c4ccccc34)c2)cc1Cl,3.98µM*,?,1.85µM*,17.9%,?,?
CNC(=S)N(CCc1c(C)[nH]c2ccc(OC)cc12)Cc1ccco1,-23.9%,-10.1%,?,0.0%,-20.1%,?
Cc1cccc(CCNC(=O)CC2C(=O)NCCN2Cc2ccccc2C)n1 (stereo unspecified),105.3%,15.8%,-53.9%,20.5%,-3.5%,11.7µM*
Cc1ccc(C(=O)c2c(N)c(-c3nc(-c4ccc5c(c4)OCO5)cs3)c3ccccn23)cc1C,.,22.8%,.,.,.,.
Fc1ccccc1N1CCN(c2nnc(C(F)(F)F)c3nnn(Cc4ccccc4)c23)CC1,.,0.5%,.,.,.,.
COc1cccc(NC(=S)N2C3CCCC2CC(NC(=O)C2CC2)C3)c1 (stereo unspecified),3.0%,?,11.9%,-7.4%,22.1%,2.9%
COc1ccc(OC)c(/C=C2\SC(=S)N(Cc3cccnc3)C2=O)c1,?,1.0%,-14.8%,-3.6%,-22.2%,9.28µM*
COc1ccccc1-c1ccc(Nc2cccc(C(F)(F)F)c2)nn1,-13.0%,9.1%,37.4%,-1.7%,-12.8%,-2.1%
CCCCCN(C(=O)CCC(=O)OCc1ccccc1F)c1c(N)n(CCCC)c(=O)[nH]c1=O,-6.6%,0.0%,?,-13.3%,-1.1%,40.3%
COc1ccc(N2CCN(C(c3ccccc3OC)c3nnnn3C3CCCC3)CC2)cc1 (stereo unspecified),65.8%,?,14.7µM*,?,?,.
Cc1cc(C)nc(NS(=O)(=O)c2ccc(NC(=O)c3ccco3)cc2)n1,-19.9%,-14.2%,56.1%,-3.1%,-0.8%,0.0%
